These results are taken from the supplement of paper PMC12067093, “Discovery and optimisation of a covalent ligand for TRIM25 and its application to targeted protein ubiquitination” (Chemical Science, 2025).

Of roughly 21,000 targets only a part is listed; those with the largest changes were picked by preference.
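Note: competitive profiling in live THP-1 cells: cysteine peptides tagged with an iodoacetamide desthiobiotin (IA-DTB) probe, intensity after compound treatment relative to DMSO-treated cells.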

UniProt O95714, sequence (O95714 whole entry, looked up): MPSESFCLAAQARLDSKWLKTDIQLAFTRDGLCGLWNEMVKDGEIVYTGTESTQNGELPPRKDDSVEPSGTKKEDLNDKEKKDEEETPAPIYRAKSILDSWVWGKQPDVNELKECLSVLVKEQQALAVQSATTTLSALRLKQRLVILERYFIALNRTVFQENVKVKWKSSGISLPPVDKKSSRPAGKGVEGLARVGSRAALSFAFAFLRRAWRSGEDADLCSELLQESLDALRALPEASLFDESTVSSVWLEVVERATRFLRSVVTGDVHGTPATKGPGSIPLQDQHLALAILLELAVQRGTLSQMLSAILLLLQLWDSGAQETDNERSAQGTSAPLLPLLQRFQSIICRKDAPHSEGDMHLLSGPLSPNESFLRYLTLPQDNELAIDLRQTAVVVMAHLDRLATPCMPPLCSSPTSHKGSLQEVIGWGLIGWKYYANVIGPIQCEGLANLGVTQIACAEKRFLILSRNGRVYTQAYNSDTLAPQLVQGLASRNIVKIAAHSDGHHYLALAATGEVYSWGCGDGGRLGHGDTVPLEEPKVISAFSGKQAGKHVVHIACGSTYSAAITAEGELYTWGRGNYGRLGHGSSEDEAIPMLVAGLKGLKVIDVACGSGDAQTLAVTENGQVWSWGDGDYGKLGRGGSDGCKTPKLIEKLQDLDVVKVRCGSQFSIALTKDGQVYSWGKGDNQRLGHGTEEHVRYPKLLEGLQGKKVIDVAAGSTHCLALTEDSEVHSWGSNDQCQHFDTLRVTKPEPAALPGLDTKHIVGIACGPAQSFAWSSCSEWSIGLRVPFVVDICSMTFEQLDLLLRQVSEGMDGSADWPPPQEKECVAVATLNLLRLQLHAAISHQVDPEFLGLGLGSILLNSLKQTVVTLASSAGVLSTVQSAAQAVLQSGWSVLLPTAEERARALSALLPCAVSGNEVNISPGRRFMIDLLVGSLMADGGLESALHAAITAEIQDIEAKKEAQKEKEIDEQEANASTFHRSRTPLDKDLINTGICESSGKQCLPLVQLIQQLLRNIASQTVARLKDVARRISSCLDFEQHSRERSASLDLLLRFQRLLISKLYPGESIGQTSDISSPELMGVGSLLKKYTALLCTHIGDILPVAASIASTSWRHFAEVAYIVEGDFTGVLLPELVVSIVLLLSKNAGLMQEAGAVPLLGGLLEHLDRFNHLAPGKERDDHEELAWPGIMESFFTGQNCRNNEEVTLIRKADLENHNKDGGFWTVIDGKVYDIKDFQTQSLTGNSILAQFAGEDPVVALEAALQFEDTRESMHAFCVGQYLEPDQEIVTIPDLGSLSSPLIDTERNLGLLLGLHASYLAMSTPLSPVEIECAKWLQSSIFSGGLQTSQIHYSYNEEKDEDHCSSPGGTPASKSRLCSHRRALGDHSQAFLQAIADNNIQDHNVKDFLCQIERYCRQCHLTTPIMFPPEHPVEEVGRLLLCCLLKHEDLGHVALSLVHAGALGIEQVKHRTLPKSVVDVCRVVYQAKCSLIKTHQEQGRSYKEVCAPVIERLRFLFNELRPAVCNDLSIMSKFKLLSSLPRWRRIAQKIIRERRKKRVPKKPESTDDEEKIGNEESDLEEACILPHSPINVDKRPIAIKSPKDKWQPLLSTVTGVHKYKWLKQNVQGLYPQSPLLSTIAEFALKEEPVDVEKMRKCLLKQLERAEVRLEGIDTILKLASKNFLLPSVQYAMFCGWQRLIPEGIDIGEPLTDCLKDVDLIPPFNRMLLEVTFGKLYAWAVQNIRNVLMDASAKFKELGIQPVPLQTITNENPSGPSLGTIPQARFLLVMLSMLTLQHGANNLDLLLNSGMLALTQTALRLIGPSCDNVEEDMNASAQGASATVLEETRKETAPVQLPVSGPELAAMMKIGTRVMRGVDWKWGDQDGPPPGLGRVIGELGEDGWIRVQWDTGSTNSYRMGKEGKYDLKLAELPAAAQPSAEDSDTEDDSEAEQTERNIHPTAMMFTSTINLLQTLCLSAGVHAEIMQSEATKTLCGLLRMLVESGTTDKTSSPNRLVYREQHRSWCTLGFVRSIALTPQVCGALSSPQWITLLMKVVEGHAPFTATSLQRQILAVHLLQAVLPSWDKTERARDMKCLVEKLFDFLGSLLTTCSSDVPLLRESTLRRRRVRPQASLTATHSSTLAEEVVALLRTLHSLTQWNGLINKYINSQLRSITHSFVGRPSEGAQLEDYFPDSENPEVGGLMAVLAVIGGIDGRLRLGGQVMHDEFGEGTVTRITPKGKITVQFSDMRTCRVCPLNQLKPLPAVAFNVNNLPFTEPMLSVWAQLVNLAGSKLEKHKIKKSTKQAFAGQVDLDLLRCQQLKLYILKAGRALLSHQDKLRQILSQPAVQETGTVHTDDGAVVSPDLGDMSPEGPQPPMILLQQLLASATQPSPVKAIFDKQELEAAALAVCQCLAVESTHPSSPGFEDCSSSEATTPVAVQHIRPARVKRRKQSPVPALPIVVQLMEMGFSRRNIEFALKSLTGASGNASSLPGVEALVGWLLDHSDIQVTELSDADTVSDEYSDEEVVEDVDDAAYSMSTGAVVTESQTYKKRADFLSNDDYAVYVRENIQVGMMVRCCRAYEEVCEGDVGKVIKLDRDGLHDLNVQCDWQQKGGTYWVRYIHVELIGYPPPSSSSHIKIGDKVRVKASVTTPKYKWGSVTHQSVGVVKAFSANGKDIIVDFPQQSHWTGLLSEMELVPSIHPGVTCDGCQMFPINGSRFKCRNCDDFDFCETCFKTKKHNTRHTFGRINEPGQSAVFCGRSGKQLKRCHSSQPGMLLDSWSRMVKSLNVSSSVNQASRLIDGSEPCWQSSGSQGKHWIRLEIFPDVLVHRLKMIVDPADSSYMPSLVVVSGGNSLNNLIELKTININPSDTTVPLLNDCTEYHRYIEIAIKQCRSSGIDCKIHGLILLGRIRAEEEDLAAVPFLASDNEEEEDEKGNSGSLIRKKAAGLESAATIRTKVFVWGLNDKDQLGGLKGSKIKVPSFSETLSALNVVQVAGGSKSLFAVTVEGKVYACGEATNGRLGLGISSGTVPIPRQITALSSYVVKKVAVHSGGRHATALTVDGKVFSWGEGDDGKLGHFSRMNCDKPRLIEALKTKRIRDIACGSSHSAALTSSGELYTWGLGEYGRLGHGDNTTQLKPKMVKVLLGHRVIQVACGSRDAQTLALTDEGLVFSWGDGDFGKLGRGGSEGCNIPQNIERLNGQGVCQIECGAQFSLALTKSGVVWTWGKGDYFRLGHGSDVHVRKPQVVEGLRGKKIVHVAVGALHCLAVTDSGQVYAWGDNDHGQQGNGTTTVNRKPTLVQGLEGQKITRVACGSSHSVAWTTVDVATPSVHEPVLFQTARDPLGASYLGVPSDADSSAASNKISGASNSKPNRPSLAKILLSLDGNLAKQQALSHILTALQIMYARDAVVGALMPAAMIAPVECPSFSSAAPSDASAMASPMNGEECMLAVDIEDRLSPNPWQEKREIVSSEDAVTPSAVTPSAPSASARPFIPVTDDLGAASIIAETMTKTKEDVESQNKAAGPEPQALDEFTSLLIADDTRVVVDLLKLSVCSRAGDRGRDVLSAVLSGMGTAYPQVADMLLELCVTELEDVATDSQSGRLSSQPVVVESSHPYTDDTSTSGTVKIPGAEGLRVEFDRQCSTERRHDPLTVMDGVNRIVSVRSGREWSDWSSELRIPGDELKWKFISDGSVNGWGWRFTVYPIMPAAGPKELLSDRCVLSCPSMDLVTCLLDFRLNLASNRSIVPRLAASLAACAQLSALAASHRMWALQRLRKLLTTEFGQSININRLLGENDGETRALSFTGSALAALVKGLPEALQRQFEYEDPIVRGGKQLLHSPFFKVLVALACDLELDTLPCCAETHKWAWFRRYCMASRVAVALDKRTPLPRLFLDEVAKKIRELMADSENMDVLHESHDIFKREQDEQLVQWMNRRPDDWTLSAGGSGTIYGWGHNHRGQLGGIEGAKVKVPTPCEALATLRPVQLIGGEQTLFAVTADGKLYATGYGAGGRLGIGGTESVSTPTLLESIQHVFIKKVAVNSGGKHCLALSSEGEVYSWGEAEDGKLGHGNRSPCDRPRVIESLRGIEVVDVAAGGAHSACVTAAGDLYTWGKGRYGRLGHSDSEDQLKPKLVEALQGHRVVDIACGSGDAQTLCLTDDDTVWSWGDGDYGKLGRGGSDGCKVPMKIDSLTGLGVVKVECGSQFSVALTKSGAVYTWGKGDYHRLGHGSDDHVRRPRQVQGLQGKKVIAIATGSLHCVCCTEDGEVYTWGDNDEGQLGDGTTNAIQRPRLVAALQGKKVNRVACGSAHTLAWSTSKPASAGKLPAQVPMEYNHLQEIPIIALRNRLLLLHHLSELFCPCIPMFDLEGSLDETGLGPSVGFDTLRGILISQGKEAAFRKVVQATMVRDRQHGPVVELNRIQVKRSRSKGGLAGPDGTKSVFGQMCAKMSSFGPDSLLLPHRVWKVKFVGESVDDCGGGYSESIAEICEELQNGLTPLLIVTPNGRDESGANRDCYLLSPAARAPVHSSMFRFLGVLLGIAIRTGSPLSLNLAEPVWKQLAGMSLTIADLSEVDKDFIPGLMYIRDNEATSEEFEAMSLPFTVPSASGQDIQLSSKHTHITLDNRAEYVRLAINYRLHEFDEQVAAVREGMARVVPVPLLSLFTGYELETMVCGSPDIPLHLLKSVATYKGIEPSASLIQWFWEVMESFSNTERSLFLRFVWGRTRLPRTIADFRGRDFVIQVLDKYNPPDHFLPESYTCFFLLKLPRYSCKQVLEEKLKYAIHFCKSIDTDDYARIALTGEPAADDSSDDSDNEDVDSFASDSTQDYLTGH
UniProt Q13642, sequence (Q13642 whole entry, looked up): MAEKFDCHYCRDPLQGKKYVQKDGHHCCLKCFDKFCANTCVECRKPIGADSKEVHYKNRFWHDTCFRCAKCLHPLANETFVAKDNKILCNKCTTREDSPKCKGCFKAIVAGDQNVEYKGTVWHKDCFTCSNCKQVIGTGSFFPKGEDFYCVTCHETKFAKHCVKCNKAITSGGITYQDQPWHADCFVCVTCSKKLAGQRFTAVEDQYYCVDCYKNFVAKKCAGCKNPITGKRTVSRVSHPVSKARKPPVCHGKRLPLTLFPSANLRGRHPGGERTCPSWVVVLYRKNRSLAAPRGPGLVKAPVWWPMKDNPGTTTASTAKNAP

Compound in this experiment: Cc1cc(ccc1-c1ccccc1)C(=O)N1CCCN(CC1)C(=O)CCl [compound 10]
Briefly: probe-labelled cysteine peptide fold change vs DMSO (competition) (log2 fold change); higher = less target engagement (more negative = stronger competition). Particulars: 10 µM; THP-1; incubation time: 4 h.
For “GTF3C5_Q9Y5Q8_75_DPYCHPVCANR (UniProt Q9Y5Q8)”, the “probe-labelled cysteine peptide fold change” value was 0.121. Turning to “FHL1_Q13642_150_GEDFYCVTCHETK (UniProt Q13642)”, the “probe-labelled cysteine peptide fold change” value is 0.107. On to “GABPA_Q06546_69_LQCSLDAHEICLQDIQLDPER (UniProt Q06546)”, for which the “probe-labelled cysteine peptide fold change” value is 0.331. “GALNT7_Q86SF2_545_GFETAYCIDSMGK (UniProt Q86SF2)”: the “probe-labelled cysteine peptide fold change” value is -0.0613.

For the target “HEATR5A_Q86XA9_1635_QIICAAQEHVK (UniProt Q86XA9)”, the “probe-labelled cysteine peptide fold change” value turned out to be 0.0658. On to “FRMD8_Q9BZ67_206_LDSFLPAHLCK (UniProt Q9BZ67)”, for which the “probe-labelled cysteine peptide fold change” value was -0.0859. “GCLM_P48507_35+46_CPSTHSEELHDCIQK (UniProt P48507)”: the “probe-labelled cysteine peptide fold change” value was -0.112.

For the target “HERC2_O95714_1201_ERDDHEELAWPGIMESFFTGQNCR (UniProt O95714)”, the “probe-labelled cysteine peptide fold change” value is -0.0998.

On to “GATD1_Q8NB37_94_YHALLIPSCPGALTDLASSGSLAR (UniProt Q8NB37)”, for which the “probe-labelled cysteine peptide fold change” value was 0.0159. As for “HDAC8_Q9BY41_153_KDEASGFCYLNDAVLGILR (UniProt Q9BY41)”, the figure is -0.0393; as for “GEMIN5_Q8TEQ6_1421_NEPEVEAEQPLCSSQSQCK (UniProt Q8TEQ6)”, 0.068; as for “GPD1L_Q8N335_216_NIVAVGAGFCDGLR (UniProt Q8N335)”, -0.0284.

As to “HGS_O14964_212_VCEPCYEQLNR (UniProt O14964)”, the “probe-labelled cysteine peptide fold change” value amounted to 0.0236.

With “GPX1_P07203_78_GLVVLGFPCNQFGHQENAKNEEILNSLK (UniProt P07203)”, the “probe-labelled cysteine peptide fold change” value is -0.208. Take “GTF2I_P78347_475_MVDQLFCK (UniProt P78347)”: the “probe-labelled cysteine peptide fold change” value is -0.213. As for “FGR_P09769_415_LIKDDEYNPCQGSK (UniProt P09769)”, the “probe-labelled cysteine peptide fold change” value is -0.148.
